Data published in the supplement of paper PMC3334620.
Over roughly 33,000 sequences, “E-score (-0.5 to 0.5)” has its median near -0.053; the highest 2% begin near 0.37. The sample holds the highest values, similar sequences and a random draw of the others, so the mix is not that of the screen.

Each sequence was assayed against Hap1 (UniProt P0CE41) (assay: PBM E-score (8-mer binding enrichment) (E-score (-0.5 to 0.5)); higher = stronger / more preferred TF binding). Conditions: protein concentration: 200 nM; construct: GST-DNA-binding domain.
Outline: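 Detection of bound protein used fluorescent anti-GST, with scans normalised by masliner. The proteins were GST-tagged yeast transcription factors applied at about 100-200 nM to universal all-10-mer Agilent arrays made double-stranded by primer extension. Each ungapped eight-base word, pooled with its reverse complement, was scored with an E-score from the Universal PBM Analysis Suite.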

Sequence of UniProt P0CE41 (P0CE41 whole entry, the tested form may be a part): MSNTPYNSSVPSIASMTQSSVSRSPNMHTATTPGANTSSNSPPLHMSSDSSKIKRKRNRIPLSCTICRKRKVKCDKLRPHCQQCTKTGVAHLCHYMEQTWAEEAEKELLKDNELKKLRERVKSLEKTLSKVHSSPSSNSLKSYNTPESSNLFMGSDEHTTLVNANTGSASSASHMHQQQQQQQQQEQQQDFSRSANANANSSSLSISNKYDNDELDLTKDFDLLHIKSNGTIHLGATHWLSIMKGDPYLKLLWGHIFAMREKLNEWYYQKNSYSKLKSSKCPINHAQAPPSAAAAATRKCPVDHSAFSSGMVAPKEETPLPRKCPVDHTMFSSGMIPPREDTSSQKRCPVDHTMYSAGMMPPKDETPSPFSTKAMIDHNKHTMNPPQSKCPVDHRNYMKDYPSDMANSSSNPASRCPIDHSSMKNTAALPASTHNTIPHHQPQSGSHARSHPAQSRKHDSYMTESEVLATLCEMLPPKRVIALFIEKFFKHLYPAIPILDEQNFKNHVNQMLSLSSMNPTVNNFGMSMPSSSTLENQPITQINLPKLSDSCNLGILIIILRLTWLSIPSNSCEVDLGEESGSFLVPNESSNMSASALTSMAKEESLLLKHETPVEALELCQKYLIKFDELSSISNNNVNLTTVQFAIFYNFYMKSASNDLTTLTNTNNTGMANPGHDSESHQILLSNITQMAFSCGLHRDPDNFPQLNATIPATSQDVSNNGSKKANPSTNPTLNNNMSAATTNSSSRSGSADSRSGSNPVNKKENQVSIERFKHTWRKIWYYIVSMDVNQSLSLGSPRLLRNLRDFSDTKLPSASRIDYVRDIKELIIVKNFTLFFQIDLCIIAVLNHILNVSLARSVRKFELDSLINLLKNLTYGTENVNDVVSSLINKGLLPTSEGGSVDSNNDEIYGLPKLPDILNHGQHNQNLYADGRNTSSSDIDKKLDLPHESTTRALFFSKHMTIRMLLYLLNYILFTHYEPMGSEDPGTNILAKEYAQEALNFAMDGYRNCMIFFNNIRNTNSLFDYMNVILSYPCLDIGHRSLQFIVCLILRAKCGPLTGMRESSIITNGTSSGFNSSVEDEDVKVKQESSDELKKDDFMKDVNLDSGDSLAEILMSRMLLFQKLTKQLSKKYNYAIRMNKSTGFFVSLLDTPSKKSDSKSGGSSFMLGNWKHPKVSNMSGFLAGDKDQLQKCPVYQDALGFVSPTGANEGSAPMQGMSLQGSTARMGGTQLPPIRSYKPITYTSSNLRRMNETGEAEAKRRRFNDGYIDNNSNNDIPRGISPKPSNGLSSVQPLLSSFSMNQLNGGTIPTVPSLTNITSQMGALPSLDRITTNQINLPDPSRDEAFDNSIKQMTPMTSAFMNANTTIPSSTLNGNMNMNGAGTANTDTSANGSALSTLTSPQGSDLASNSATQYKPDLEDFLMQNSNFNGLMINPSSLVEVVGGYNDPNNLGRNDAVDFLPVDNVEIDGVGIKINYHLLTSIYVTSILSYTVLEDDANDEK

| Sequence | PBM E-score |
| --- | --- |
| CTAACGGA | 0.38 |
| AGCCGGTG | 0.326 |
| CATCTCCA | -0.0795 |
| CGGGCATA | 0.386 |
| CATGTCCA | -0.0578 |
| CTGTGTCC | -0.0361 |
| CCGGGCCA | 0.348 |
| AGCGGACA | 0.326 |
| AACACCGC | 0.278 |
| CATCCAGG | -0.183 |
| CGGAAATA | 0.487 |
| ATGACCGG | 0.276 |
| GGCTCGGA | 0.344 |
| GGGAGTAA | 0.147 |
| GTGCCGGA | 0.406 |
| GGGCATTA | 0.0704 |
| CCCGTCCG | 0.314 |
| GGTCCGTA | 0.329 |
| CCATCGGC | 0.174 |
| ATACCCTG | -0.0146 |
| TAACCCGA | 0.355 |
| AGCTTTGA | -0.0822 |
| CCTTATCG | 0.241 |
| CATCCGAA | 0.368 |
| GCTCCTAC | -0.0888 |
| ACCGGACT | 0.408 |

| Sequence | PBM E-score |
| --- | --- |
| ATCCGGCA | 0.329 |
| ACCGATTA | 0.335 |
| CCCCTTAC | -0.132 |
| ACTCGGAA | 0.344 |
| AGCCGGAA | 0.371 |
| CGGGCCCG | 0.419 |
| ATTTACCC | 0.0884 |
| CCGAGCCA | 0.347 |
| CGGACCGA | 0.423 |
| AAACTGCC | -0.0803 |
| GGGCGTTA | 0.147 |
| CGAGTACG | 0.0449 |
| AGGAGAAG | -0.149 |
| GAACCATA | -0.0291 |
| GAAATCGC | 0.196 |
| AATACGCG | 0.0739 |
| TCTCAGCA | -0.326 |
| GCCGAGGA | 0.294 |
| GCGATACA | 0.0344 |
| CACGGAGA | 0.365 |
| CAGCAGTA | -0.352 |
| CATTTGCC | -0.0698 |
| CAGCTTCC | 0.00993 |
| CGGAAAAG | 0.343 |
| ACTTATCA | -0.148 |
| AGCGATAG | 0.119 |

| Sequence | PBM E-score |
| --- | --- |
| CCGGAGGC | 0.286 |
| ACGGAACA | 0.241 |
| AATAGTAT | 0.103 |
| TACCGGAA | 0.442 |
| GGTCCGAA | 0.434 |
| CCCGATAG | 0.414 |
| CCATTAGG | -0.215 |
| ATCGGAGC | 0.396 |
| CTACGGAA | 0.17 |
| AATCTCGT | 0.0299 |
| ATTGGTGA | -0.281 |
| ACTCCGTG | 0.292 |
| GTCGGACA | 0.347 |
| GCATAGGA | -0.136 |
| ATAACTCC | 0.4 |
| AAATCCGA | 0.457 |
| AGGACCTA | 0.095 |
| ACATTCGC | 0.0143 |
| ACTTCGGG | 0.247 |
| CTGGTTTA | -0.309 |
| ACCGGAAG | 0.333 |
| ATCCCCGG | 0.426 |
| GGGGCCGA | 0.233 |
| CGGTTTCA | 0.263 |
| GCTCCGCA | 0.164 |
| GCACCGGA | 0.353 |

| Sequence | PBM E-score |
| --- | --- |
| ATGCGTAA | -0.0748 |
| ACCCCCGC | 0.217 |
| ATTTTCGA | -0.0541 |
| GATCCGAA | 0.379 |
| GGCCGGTA | 0.344 |
| ACCGATCT | 0.274 |
| ACCGGATA | 0.359 |
| CAGTCCGC | 0.0912 |
| TCATAGGA | -0.112 |
| CCAATGCA | -0.186 |
| CGCACACA | -0.0394 |
| CCCGGTCA | 0.262 |
| AATCCGAC | 0.363 |
| CATGTCCG | 0.372 |
| CCACTTTA | -0.00297 |
| AGTTGCGG | 0.153 |
| AAACTAGC | -0.188 |
| GGGGGATA | 0.134 |
| ATCGGATC | 0.339 |
| CCCAACAG | -0.328 |
| AGAGTAGA | 0.0496 |
| CCTTGGAG | -0.109 |
| GGATTTAA | 0.444 |
| ATTGACCC | -0.0115 |
| CTACCAGC | -0.319 |
| ATCGCCGG | 0.445 |

| Sequence | PBM E-score |
| --- | --- |
| AACGGTAG | -0.00937 |
| CAGCTATG | -0.287 |
| ATTTACCG | 0.376 |
| CGCGGCAG | 0.1 |
| ACATCCGC | 0.347 |
| CGGTAATC | 0.327 |
| ATGTTAGA | -0.336 |
| CCGGGACA | 0.299 |
| CATGCCGG | 0.298 |
| CCTCGGAG | 0.394 |
| ACCGTCCC | 0.141 |
| CCGCGGAA | 0.317 |
| ATCCGAGC | 0.356 |
| TACCGAAA | 0.188 |
| CACCCCGA | 0.229 |
| ATTCCCGG | 0.395 |
| CGGGATTA | 0.454 |
| GTCAGTCA | -0.172 |
| CTTCGGAA | 0.403 |
| AATACCGG | 0.451 |
| ACCGGGCT | 0.334 |
| ATTTCCTG | -0.0599 |
| CTACGCCC | 0.0263 |
| CGGGTTTA | 0.474 |
| CATCTCCC | 0.104 |
| CCGAAAAG | 0.311 |

| Sequence | PBM E-score |
| --- | --- |
| AAATCCAG | 0.0422 |
| ATTTTTGA | -0.132 |
| AGAATTCT | 0.108 |
| GAGGAGAC | -0.0943 |
| CGCGGGAG | 0.0987 |
| CGCCGATC | 0.326 |
| GACGGTAC | 0.142 |
| ATCCGCTA | 0.306 |
| ATTCCCGA | 0.395 |
| ATGTACTA | -0.14 |
| ACGGACAA | 0.335 |
| GTCGCGTA | -0.051 |
| ACAAAAGC | 0.0095 |
| AACGGCCG | 0.405 |
| GCCCGGTA | 0.38 |
| CACCGAGA | 0.259 |
| AAACTCCT | -0.1 |
| CGGACGAA | 0.431 |
| CTACCATA | -0.191 |
| AAAACCCT | -0.0696 |
| GTCCGTGA | 0.303 |
| GCCGATCC | 0.258 |
| GCTAGGGA | -0.228 |
| AGGCGGTA | -0.131 |
| GGAACACA | -0.109 |
| GCCGGCAC | 0.327 |

| Sequence | PBM E-score |
| --- | --- |
| TGAATTAA | -0.0149 |
| AACTGCCA | -0.186 |
| AGATGGCT | -0.0974 |
| CCGAGCGA | 0.36 |
| AATACCGT | 0.252 |
| ATGCGCTA | -0.0961 |
| ATGCCTTG | -0.2 |
| ATTTTGGA | 0.147 |
| AGACTGAT | -0.159 |
| GACGGACA | 0.325 |
| CATTTAGG | -0.112 |
| GAGCGATC | 0.0915 |
| CGAGAAAC | 0.187 |
| ATCCGTTA | 0.409 |
| CCCCGGCC | 0.348 |
| ATCGTCCA | -0.0714 |
| GGTCCAAC | 0.13 |
| CCGCGGAG | 0.352 |
| AGTCCGGG | 0.393 |
| AACACCGT | 0.245 |
| GGATAAAA | 0.261 |
| CAAGCTCC | 0.00322 |
| CACAATGC | -0.0342 |
| GGTTCCGA | 0.279 |
| GCGATATA | 0.24 |
| AGCGGCAA | 0.0491 |

| Sequence | PBM E-score |
| --- | --- |
| AAACTCCA | -0.0578 |
| TATTCGGA | 0.37 |
| CCAGACCA | -0.187 |
| AACGCCGC | 0.355 |
| ATATATCA | 0.0242 |
| AGCCCGCC | 0.184 |
| ATGAAGAA | -0.136 |
| ATCGGACG | 0.422 |
| ATGTCCGA | 0.463 |
| CCCGGGTC | 0.386 |
| CAAGAGAC | -0.289 |
| GAGGACGC | -0.0224 |
| ATATCGTC | 0.0615 |
| AAGTTAGG | -0.0844 |
| CCGGTCCG | 0.42 |
| AGGACACA | -0.0409 |
| AAATCGGC | 0.303 |
| CGCTCCGA | 0.324 |
| GGTTAGCA | -0.0201 |
| CTCCAGAG | -0.0749 |
| CCGATACA | 0.43 |
| CACCGAAG | 0.245 |
